Source: PubChem BioAssay (several laboratories)
Sampled rows, rich in hits. Any-hit rate of the full collection: about 3.7%.
BoNT-A LC inh2 – inhibitors of Botulinum neurotoxin A light chain protease | multiplex microsphere protease substrate cleavage, flow cytometry | inhibition, % at 10 µM | 360,000 tested, 0.17% active
Anthrax LF inh2 – blocks Bacillus anthracis lethal factor protease | 360,000 tested, 0.12% active | AID 588501 | multiplex microsphere protease cleavage assay, LF | inhibition, % at 10 µM
MazF activator – increases E. coli MazEF RNase cleavage of RNA; P0AE70; FAM/BHQ RNA-DNA oligo cleavage fluorescence, 5 h; activation, % at 20 µM; 350,000 tested, 0.32% active; in the data active = activation above about 50%
Autofluor counter – counter-screen for toxin protease inhibitors: compound fluorescence; 360,000 tested, 3.1% active; fluorescence intensity (test concentration not listed); compound autofluorescence counterscreen, microsphere flow cytometry; hits give high values; in the data active = fluorescence intensity above about 16000; inconclusive = no clear call, values can overlap the other calls
BoNT-F LC inh – inhibitors of Botulinum neurotoxin F light chain protease. Multiplex microsphere protease cleavage assay, flow cytometry. inhibition, % at 10 µM. 360,000 tested, 0.22% active. AID 588497; in the data active = inhibition above about 35%, passing the limit was not always enough; inconclusive = no clear call, values can overlap the other calls
Hits are given with their value; - = inactive; ? = inconclusive; . = no result shown; + = active, no number. Rule as the data show it, unless noted: active = inhibition above about 30%; inconclusive = no clear call, values can overlap the other calls; inactive = below that.

SMILES	BoNT-A LC inh2	Anthrax LF inh2	MazF activator	Autofluor counter	BoNT-F LC inh
CCOc1cc(C=O)ccc1OCCCN1C(=O)NC(C)(C)C1=O	-	-	-	22259	-
COc1ccc(C(=O)NC2=C(C#N)CCC2)cc1OC	-	-	-	-	-
COc1cccc(Cn2c(=S)[nH]c3ccc(N4CCOCC4)cc3c2=O)c1	-	-	-	20640	-
COc1cc(-c2c(C#N)c(N)nc3c2CCCC3)cc(OC)c1OC	-	-	-	-	-
CC(C(=O)Nc1ccccc1C(=O)N1CCCC1)n1nnc2ccccc21 (centres undefined)	-	-	-	21214	-
COc1cnc(-c2ccccn2)nc1Sc1ccccc1Cl	-	-	-	16715	-
CC1(c2nnnn2Cc2ccccc2)CCC(=O)N1C1CC1 (centres undefined)	-	-	.	-	-
C/C(=N\S(=O)(=O)c1ccc(C)cc1)N1CCN(S(=O)(=O)c2ccccc2)C1C(C)C (centres undefined)	-	-	-	22111	-
Cn1c(SCc2ccc(Br)cc2)nnc1-c1ccncc1	-	-	-	-	-
CCCNC(=O)C(=O)N/N=C/c1cccs1	-	-	-	-	-
Cc1ccc(CSc2nnc(-c3ccccn3)n2C)cc1	-	-	-	-	-
COc1cccc2c1cc1c(=O)n(CC(=O)NCCCN3CCN(C)CC3)nc(C)n12	-	-	-	-	-
COc1ccccc1Oc1ccc(S(=O)(=O)NCc2ccccn2)cc1	-	-	-	23518	-
COc1ccc(C(=O)CCC(C)(C)[N+](=O)[O-])cc1	-	-	-	-	-
CN(C)c1ccc(CNS(=O)(=O)c2ccc3c(c2)NC(=O)CS3)cc1	-	-	-	-	-
O=C(NNC(=O)c1ccccc1O)c1ccc(Cl)c(S(=O)(=O)N2CCc3ccccc32)c1	-	-	-	-	-
CCN(Cc1nc2cc(Cl)ccc2c(=O)[nH]1)C(=O)CN1C(=O)NC2(CCCCC2C)C1=O (centres undefined)	.	.	-	.	.
Cc1ccn2c(NCc3ccc4c(c3)OCO4)c(-c3ccc(O)cc3)nc2c1	-	-	-	17253	-
CC(NC(=O)c1cccnc1)c1ccc2c(c1)OCO2 (centres undefined)	?	-	-	16408	-
CC1(Cc2cc(Cl)ccc2C(F)(F)F)C(=O)Nc2c(Cl)cccc21 (centres undefined)	-	-	.	-	-
CC(C)n1c(NCc2cc(Cl)ccc2O)nc2ccccc21	-	-	-	-	-
O=C(OCc1ccccc1Cl)c1ccccc1C(=O)c1ccccc1	-	-	-	22408	-
O=C(NC1CCCCC1)c1cccc2c1C(=O)c1ccc(N3CCCC3)cc1S2(=O)=O	-	-	-	-	-
CCN(Cc1ccccc1)Cc1c(C)[nH]c2c(C)c(C)ccc2c1=O	?	-	-	20905	-
COc1cc2nc(C3CC3)n(NC(=O)c3ccc(F)cc3)c(=O)c2cc1OC	?	-	-	24457	-
SMILES	BoNT-A LC inh2	Anthrax LF inh2	MazF activator	Autofluor counter	BoNT-F LC inh
COc1cccc(=O)c2c(C)n(-c3cc(C)cc(C)c3)c(C)c12	-	-	-	20048	-
CCCCOc1ccc(-n2nc(C)cc2C)nn1	-	-	-	-	-
CS(=O)(=O)NC1c2cccc3cccc(c23)C1N1CCOCC1 (centres undefined)	-	-	-	-	-
Cc1ccc(S(=O)(=O)N2CCN(S(=O)(=O)c3ccc(C)cc3)C3OCCOC32)cc1 (centres undefined)	-	-	-	16671	-
OC(CSc1c(Cl)cccc1Cl)CN1CCN(c2ccccc2F)CC1 (centres undefined)	-	-	-	20273	-
O=C(C1=COCCO1)N1CCN(S(=O)(=O)c2cccc(F)c2)CC1	-	-	-	?	-
CN1CCC(OC(=O)c2cccc(Br)c2)CC1	-	-	-	21018	-
Cc1c(C(=O)N2CCN(C)CC2)oc2c1C(=O)CC(C)(C)C2	-	-	-	21465	-
COc1cccc(Oc2coc3cc(OC(=O)N4CCOCC4)ccc3c2=O)c1	-	-	-	-	-
O=C(Nc1ccon1)C(Sc1ccccc1)c1ccccc1 (centres undefined)	?	-	-	23273	-
O=C(CN1C(=O)COc2ccc(Cl)cc21)Nc1ccc2c(c1)OCCO2	?	-	-	17358	-
COCCN(CC(=O)Nc1cccc(C)c1C)C(=O)c1oc2c(Cl)cccc2c1C	-	-	-	-	-
O=C(Nc1ccc(F)cc1)NC1(C(=O)NCc2ccco2)CCCCC1	-	-	-	16458	-
CCCCC(C(=O)NCCC(C)C)N(CCCN1CCOCC1)C(=O)c1snc(C(N)=O)c1N (centres undefined)	-	-	-	20769	-
NNc1nc(-c2ccccc2)cc(-c2ccccc2)n1	-	-	-	-	-
CSCC[C@H](NC(=O)C1CCCC1)c1nc2ccccc2[nH]1	-	-	-	-	-
CCN(CC)CCCN=Cc1c(O)n(CCc2ccc(OC)c(OC)c2)c(=O)[nH]c1=O	?	-	-	21750	-
Cc1ccc(S(=O)(=O)NCc2ccccc2)cc1	-	-	-	?	?
COc1cc(C(=O)NCCC(=O)N2CCCCC2)cc(OC)c1OC	-	-	-	-	-
Cc1ccc(C(=O)CSc2nnc(-c3c[nH]c4ccccc34)o2)cc1	?	-	-	19814	-
CC(C)(C)c1ccc(C(=O)Nn2c(CCC(=O)O)ccc2-c2cccs2)cc1	-	-	-	17160	-
CC1(C)CC(=O)C(C2(O)C(=O)N(Cc3ccccc3)c3ccccc32)CO1 (centres undefined)	?	-	-	22533	-
O=C(CNC(=O)C1CCCCC1)NCCCO	-	-	-	-	-
CCn1c(SCC(=O)c2ccc(Br)cc2)nnc1C(C)NC(=O)Cc1ccc(OC)cc1 (centres undefined)	-	-	-	17649	-
CCOc1ccc(Nc2oc(-c3ccco3)nc2C#N)cc1	-	-	-	-	-
SMILES	BoNT-A LC inh2	Anthrax LF inh2	MazF activator	Autofluor counter	BoNT-F LC inh
CC(C)CC(=O)Nc1nnc(S(=O)(=O)N2CCc3ccccc32)s1	-	-	-	-	-
O=S1(=O)C[C@H](N2CC[C@@H](O)C2)[C@@H](COCc2ccccc2)N1	-	-	.	-	-
Cc1cccc(NC(=S)NNC(=O)c2csc3c2CCCC3)c1	-	-	-	16967	-
O=C(Nc1ccccc1)c1ccc(S(=O)(=O)N(CCO)CCO)cc1	-	-	-	-	-
Cc1c(C(=O)N2CCc3ccccc32)oc2c1C(=O)CC(C)(C)C2	-	-	-	23325	-
COc1ccc(C2=NOC3(CC(=O)N(c4ccc(C)cc4)C3=O)C2)c(OC)c1 (centres undefined)	-	-	-	22248	-
CCOc1cc(C(=O)NCc2nnc(SCC(=O)OC)n2C)cc(OCC)c1OCC	-	-	-	-	-
S=C(Nc1cccc(Cl)c1)N1CCOCC1	-	-	-	22806	-
Cc1nnc(NC(=O)C2CCN(c3cnccn3)CC2)s1	-	-	-	22414	-
CCOC(=O)c1c(C)cc(O)cc1O	-	-	-	-	-
COCCNc1nc(-c2ccc(Cl)cc2C)c2sccc2n1	-	-	.	-	-
